This note sets out measurements from PubChem BioAssay AID720700 (The Scripps Research Institute Molecular Screening Center, 2013).

The structures appear in SMILES notation. In all, about 370,000 compounds went through this assay and about 3,100 (0.84%) were called active. The full list was thinned out, with actives kept by preference. Values without a mark were called inactive. Rule as the data show it: active = inhibition above about 9.5%; inactive = the rest.

The target of the test is 1-phosphatidylinositol 4,5-bisphosphate phosphodiesterase gamma-1 (Homo sapiens) (UniProt P19174). In words: PLC-gamma1 enzyme inhibitors, primary screen, biochemical, fluorescence, purified enzyme (AID 720700). As to conditions: purified PLC-gamma1, fluorogenic substrate, at 12.2 µM, active compounds read high.
Chain of 1-phosphatidylinositol 4,5-bisphosphate phosphodiesterase gamma-1 (Homo sapiens) (P19174 whole entry, looked up): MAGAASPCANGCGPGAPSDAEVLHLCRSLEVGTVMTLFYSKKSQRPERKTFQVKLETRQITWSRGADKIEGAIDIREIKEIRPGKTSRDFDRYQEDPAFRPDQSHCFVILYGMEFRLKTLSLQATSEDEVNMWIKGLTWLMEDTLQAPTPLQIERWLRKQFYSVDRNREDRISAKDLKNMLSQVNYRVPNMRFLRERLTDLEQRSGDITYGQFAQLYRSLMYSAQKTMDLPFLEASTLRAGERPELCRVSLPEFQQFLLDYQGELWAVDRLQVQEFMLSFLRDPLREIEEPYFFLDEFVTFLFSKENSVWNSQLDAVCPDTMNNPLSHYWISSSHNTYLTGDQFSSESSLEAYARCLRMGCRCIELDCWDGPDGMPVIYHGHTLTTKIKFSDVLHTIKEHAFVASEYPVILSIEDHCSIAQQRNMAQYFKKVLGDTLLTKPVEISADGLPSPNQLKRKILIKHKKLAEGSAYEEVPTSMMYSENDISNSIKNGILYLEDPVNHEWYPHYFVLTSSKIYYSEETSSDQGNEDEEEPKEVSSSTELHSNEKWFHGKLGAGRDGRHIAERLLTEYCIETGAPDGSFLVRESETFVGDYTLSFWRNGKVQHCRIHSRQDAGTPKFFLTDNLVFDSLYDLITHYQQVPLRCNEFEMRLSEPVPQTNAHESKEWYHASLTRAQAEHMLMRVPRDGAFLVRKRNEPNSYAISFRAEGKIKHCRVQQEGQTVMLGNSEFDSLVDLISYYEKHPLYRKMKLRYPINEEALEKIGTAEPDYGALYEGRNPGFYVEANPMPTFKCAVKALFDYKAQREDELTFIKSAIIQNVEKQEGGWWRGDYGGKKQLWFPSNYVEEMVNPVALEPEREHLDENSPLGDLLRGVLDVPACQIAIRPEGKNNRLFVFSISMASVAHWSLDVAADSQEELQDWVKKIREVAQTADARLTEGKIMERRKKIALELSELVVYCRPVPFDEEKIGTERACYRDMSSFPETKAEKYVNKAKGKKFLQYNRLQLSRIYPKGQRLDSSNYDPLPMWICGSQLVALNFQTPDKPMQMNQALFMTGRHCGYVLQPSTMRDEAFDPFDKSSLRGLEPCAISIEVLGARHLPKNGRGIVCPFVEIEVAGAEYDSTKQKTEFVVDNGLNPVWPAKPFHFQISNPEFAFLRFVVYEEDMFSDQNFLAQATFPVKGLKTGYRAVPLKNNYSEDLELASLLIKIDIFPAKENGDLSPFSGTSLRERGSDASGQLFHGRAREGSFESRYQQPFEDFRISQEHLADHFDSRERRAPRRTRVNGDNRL
On to `CCN(CC)C(=O)CC[C@@H]1CC[C@]2(CCCN(S(=O)(=O)C3CCCCC3)C2)O1`, for which the inhibition is -1.56%.
Turning to `COC(=O)C1CN(Cc2cn(Cc3ccc(F)cc3)nn2)CCS(=O)(=O)N1Cc1ccc(Cl)cc1` (stereo not given), the inhibition was 0.64%.
Under `Cc1cc(=O)[nH]c(SCC(=O)Nc2ccc(F)cc2F)n1` stands 0.36%; under `Cc1cccc(N2C(=O)N3[C@H](c4ccc(F)cc4)[C@@H]4C(=O)N(C5CCCCC5)C(=O)[C@@H]4[C@]3(Cc3ccccc3)C2=O)c1`, 2.62%.
Take `OC(CNCC1CCCO1)Cn1c2ccc(Br)cc2c2cc(Br)ccc21` (stereo not given): the inhibition is 9.98% (active).
Consider `Cc1cccc(NC(=O)c2ccc3c(=O)n(CC4CCCO4)c(=S)[nH]c3c2)c1` (stereo not given), for which the inhibition is 10.2% (active).
Turning to `CC(c1ccc(N)cc1)c1cn(C)c2ccccc12` (stereo not given), the inhibition was 0.79%.
Consider `O=C1CC[C@@]23CCCN2C(=O)CCC[C@H]3[C@H]1Cc1ccccc1`, for which the inhibition was 0.07%.
Take `O=C(Nc1cc(Cl)cc(Cl)c1)OCCN1CCCC12CCC(c1ccccc1)CC2` (stereo not given): the inhibition was -0.68%.
Under `Cc1ccc(-c2nc(C3CCCN(S(=O)(=O)c4ccc(Br)s4)C3)no2)cc1` (stereo not given) stands 0.61%.
As to `CC(C)C(C#CC1CC1)N(Cc1ccc2c(c1)OCO2)C(N)=NC(=O)/C=C/c1cccc(C(F)(F)F)c1` (stereo not given), the inhibition is 0.02%.
Regarding `Cc1ccccc1CN1CCCCC(NC(=O)Nc2ccccc2F)C1=O` (stereo not given), the inhibition is 4.92%.
Then `O=C(CCS(=O)(=O)c1ccccc1)Nc1ccc(Cl)c(Cl)c1`, with -5.17%; and `COc1ccc(-n2c(SCC(=O)Nc3ccccc3-c3ccccc3)nnc2-c2cccnc2)cc1`, with -0.54%.
Then `CC(N=Cc1nc(-c2ccccc2)oc1O)c1ccccc1` (stereo not given), with 14.1% (active); and `N#Cc1c(NC(=O)c2ccc(N3CCOCC3)c([N+](=O)[O-])c2)sc2c1CCCC2`, with 3.4%.
Then `Cc1c[nH]c2cccc(-c3ccc(Cl)cc3)c12`, with -12%; and `CCOC(=O)[C@]12CCCC=C1N(Cc1ccc(OC)cc1)C(=O)[C@@H]2CC(=O)N1CCOCC1`, with 0.69%.
On to `O=C(Nc1ccccc1)N1CCN(Cc2nc3ccccc3c(=O)[nH]2)CC1`, for which the inhibition was -0.51%.
Under `CN(C)S(=O)(=O)c1cccc(NC(=O)COc2ccc3ccccc3c2)c1` stands 2.81%.
`O=C(NC1CCCC1)C1CSCCS(=O)(=O)N1Cc1ccccc1` (stereo not given): the inhibition is -0.17%.
Then `COC(=O)Cc1ccc(NC(=S)NCc2ccco2)cc1`, with 2.1%; and `CCN(CC)C(=O)CC[C@H]1CC[C@]2(CCCN(Cc3ccc(Cl)cc3)C2)O1`, with 3.26%; and `COc1ccc(CN2C/C(=C/c3ccccc3)N3C(=O)C[C@@H](c4ccccc4)N=C23)c(OC)c1`, with -7.12%.
Then `CCc1ccc(-c2nc(SCC(=O)NC3CCCC3)n[nH]2)cc1`, with 9.58% (active).
For the molecule `CCCC[C@H]1C2CC(OC(=O)NCc3ccccc3)C(C2)[C@H]2CCCCN21` (stereo not given in full), the inhibition was -1.64%.
For the molecule `Cc1cc(NC(=O)c2ccccc2C)no1`, the inhibition was 3.09%.
Under `COc1ccc(C2CC=C(C(=O)O)C(c3ccccc3F)N2S(=O)(=O)c2ccc(C)cc2)cc1OC` (stereo not given) stands -0.05%; under `CCC(C)CN1C(=O)CSCC1(C)C(=O)NCc1ccccc1` (stereo not given), 3.07%.
Then `C=CCN1C(=O)[C@@H](CC(=O)NCC2CCCCC2)[C@]2(C(=O)OC)CCCCC=C12`, with -0.08%; and `COc1cccc(N2CCN(CC(=O)N(C)Cc3ccc(F)cc3)CC2)c1`, with 0.54%; and `O=C(CCNC(=O)c1ccc(Br)cc1)Nc1cccc(S(=O)(=O)N2CCCCC2)c1`, with -1.23%.
Then `COC(=O)c1ccc(CSc2nnc(N)s2)o1`, with -0.29%; and `O=C1c2ccccc2S(=O)(=O)N1CC(O)Cn1c2ccccc2c2ccccc21` (stereo not given), with 15.2% (active); and `COc1cc(NC(=O)COC(=O)c2ccc([N+](=O)[O-])s2)cc(OC)c1OC`, with 16.4% (active).
As to `CCC(=O)OCCCN1C(=O)CCC12CCC(c1ccccc1)CC2` (stereo not given), the inhibition was 1.02%.
On to `CCn1c(SCC(=O)Nc2ccc(Br)cc2)nc2sc3c(c2c1=O)CCN(C)C3`, for which the inhibition was -70.8%.
Under `Cc1cc(NS(=O)(=O)c2ccc(NC(=O)CSc3nnc(-c4ccc(C(C)(C)C)cc4)n3Cc3ccco3)cc2)nc(C)n1` stands -1.67%; under `COc1ccc(-c2ccc(CN3C(CC(C)C)C(=O)N(Cc4cn(CC5CCCCC5)nn4)CCS3(=O)=O)cc2)cc1` (stereo not given), 13.6% (active).
For `COC(=O)N(C)C[C@@H]1OCc2cnnn2CCCC(=O)N([C@@H](C)CO)C[C@@H]1C`, the inhibition is 14.2% (active).
On to `CSc1ccccc1NC(=O)Cc1ccc(Br)cc1`, for which the inhibition is 3.58%.
Then `CC(=O)N1CCc2cc(S(=O)(=O)NCCC(=O)N3CCCC3)ccc21`, with 1.19%; and `O=C(C(=O)N1CCN(c2ccccc2)CC1)c1ccc2c(c1)OCO2`, with -0.77%.
Under `CCn1c(SCC(C)=O)nc2sc3c(c2c1=O)CCCC3` stands 10.1% (active).
Under `Cc1ccc(OCCNC(=O)CN2C(=O)NC3(CCCC3)C2=O)cc1` stands 0.18%; under `COC(=O)c1ccc(C23CC4(C2)[C@H](CN(Cc2cccnc2)[C@@H]4c2ccccc2)C3c2ccc(Cl)nc2)cc1` (stereo not given in full), 2.06%; under `COc1ccc(-c2cc(-c3nnc(SCC(=O)Nc4cccc5ccccc45)n3N)[nH]n2)cc1`, -0.07%.
As to `CC(c1c[nH]c2ccccc12)c1c(-c2ccccc2)n(C)c2ccccc12` (stereo not given), the inhibition is -4.35%.
Take `C=C1C(C(C)C)N(C)C2=NC(c3ccccc3)CC(=O)N12` (stereo not given): the inhibition was -2.56%.
Turning to `CC(C)(C)OC(=O)NCc1cc(F)ccc1/C=C/S(=O)(=O)NCCc1ccccc1`, the inhibition was 2.46%.
Then `CCOc1cc2[nH]c(=S)n(Cc3ccc(C(=O)N4CCN(C)CC4)cc3)c(=O)c2cc1OCC`, with -0.53%.
On to `O=C(O)C1CCCCC1C(=O)N1CCN(S(=O)(=O)c2ccc(F)cc2)CC1` (stereo not given), for which the inhibition was 4.99%.
For the molecule `Cc1ccc(S(=O)(=O)N2CCCCC2)cc1NC(=O)CCNC(=O)c1ccccc1Cl`, the inhibition is 6.23%.
Under `CCc1c(C)n([O-])c2c([n+]1=O)CCCCC2` stands 11% (active).
`CC(C)(C)NC(=O)C(c1cccnc1)N(C(=O)c1cnco1)c1ccc(C(C)(C)C)cc1` (stereo not given): the inhibition was 0.93%.
As for `O=C(OCC#CCSc1nnc(-c2ccco2)o1)c1ccc(F)cc1`, the inhibition was -0.72%.
With `COc1cccc(CSc2nnc(-c3cccnc3)n2Cc2ccccc2)c1`, the inhibition was -0.88%.
Then `O=C(CSc1nnc(-c2ccccn2)n1-c1ccccc1)Nc1ccc2cn[nH]c2c1`, with 3.11%; and `Fc1ccc(OCc2nn3c(Cn4nnc5ccccc54)nnc3s2)cc1`, with -2.02%.
Take `CC(=O)C1=C(O)C(=O)N(c2ccc(Br)cc2)C1c1ccc([N+](=O)[O-])cc1` (stereo not given): the inhibition is 2.17%.
Then `CCCCNc1ccc(C(=O)Nc2cccc(C)n2)cc1[N+](=O)[O-]`, with 16.8% (active); and `O=C(CC(=O)N/N=C\c1cccc(Cl)c1Cl)NCc1ccccc1`, with -0.34%.
Under `CC(=O)Nc1ccc(OC[C@@H](O)CN2CCC(C(O)(c3ccccc3)c3ccccc3)CC2)cc1` stands -0.12%.
As for `CCc1c(C)nc(SCC(=O)NC2CCCC2)[nH]c1=O`, the inhibition is 0.69%.
Under `C[C@@H]1CN([C@@H](C)CO)C(=O)c2cccc(NC(=O)Nc3cccc4ccccc34)c2O[C@H]1CN(C)S(=O)(=O)c1ccccc1F` stands -11.6%; under `CCOc1ccc(CCNC(=O)COC(=O)CCS(=O)(=O)c2ccc(C)cc2)cc1OCC`, 9.85% (active).
Then `CCN1CCN(C(=O)c2ccccc2N(C)S(=O)(=O)c2ccc(C)cc2)CC1`, with 2.78%; and `CC(=O)c1c(C)[nH]c(C(=O)OCC(=O)Nc2sc3c(c2C#N)CCCC3)c1C`, with -7.9%.
Under `CCOc1ccccc1NC(=O)COc1ccc(S(=O)(=O)N2CCCC2)cc1` stands -0.48%; under `CCCC1CCC2(CCCN2CCOC(=O)NCc2ccccc2)CC1` (stereo not given), 2.03%; under `CS(=O)(=O)c1ccc(Cl)c(NC(=O)COC(=O)c2cccc(S(=O)(=O)N3CCCC3)c2)c1`, 1.69%.
As to `Cc1cc(C)n(S(=O)(=O)c2cccc([N+](=O)[O-])c2)n1`, the inhibition was 0.37%.
`COc1cc(OC)nc(S(C)(=O)=O)n1`: the inhibition was 16.5% (active).
Regarding `O=C(NC12CC3CC(CC(C3)C1)C2)N1CCCC(CO)C1` (stereo not given), the inhibition was 11.5% (active).
Under `CC1(C)Cc2nc3sc4c(SCC(=O)NC(c5ccccc5)c5ccccc5)ncnc4c3cc2CO1` stands -1.56%; under `Cc1cc(O)c(NC(=O)c2ccc(C)c([N+](=O)[O-])c2)cc1C`, 4.76%.
Under `CN(CCO)Cc1csc2ccc(Br)cc12` stands 1.91%.
Under `Cc1ccc(-c2csc(N(Cc3ccco3)C(=O)c3cccs3)n2)cc1` stands 0.51%; under `NC1=CC(=O)C(=O)c2cccnc21`, 11.2% (active).
As to `COc1ccccc1C(=O)Nc1ccc(OCC(=O)N2CCCCC2)cc1`, the inhibition is 3.96%.
Under `CC1(C)CC(=O)C=C(NC2CC(C)(C)NC(C)(C)C2)C1` stands 9.6% (active); under `O=C(C1CCN(S(=O)(=O)c2ccccc2)CC1)N1CCN(C2CCCCC2)CC1`, -0.77%.
Then `N#Cc1ccccc1OC[C@@H](O)CN1CCC(C(O)(c2ccccc2)c2ccccc2)CC1`, with 2.31%; and `COC(=O)c1cc(S(=O)(=O)N2CCN(c3ccccc3C)CC2)cn1C`, with -2.77%; and `O=C(CNCCO)NC12CC3CC(CC(C3)C1)C2`, with 9.27%.

A word on the inhibition: it is the change of the read-out against control, counted positive when it falls.
